# Results taken from PubChem BioAssay (Tox21).
# Inconclusive results are not listed. Calls of active or inactive are those of the source. Calls come from the whole dose curve.
# Experiment: qHTS assay to identify small molecule agonists of the progesterone receptor (PR) signaling pathway - cell viability counter screen (AID 1346799); note: nearly all actives have a fitted effect of over 45% in size
# Settings: PR-UAS-bla HEK293T viability, CellTiter-Glo luminescence, 16 h; series mostly up to 92.4 µM; activity change, negative = cytotoxicity: at the top concentration
# Description: National Center for Advancing Translational Sciences [NCATS]
# NIH Chemical Genomics Center [NCGC]
# U.S. Environmental Protection Agency [EPA]
# National Institutes of Environmental Health Sciences [NIEHS]
# National Toxicology Program [NTP]
# U.S. Food and Drug Administration [FDA]
# Progesterone receptor (PR), a nuclear hormone receptor, plays an important role in development, metabolic homeostasis and reproduction. It is activated by the steroid hormone progesterone. Endocrine disrupting chemicals (EDCs) and their interactions with steroid hormone receptors like PR causes disruption of normal endocrine function. To identify the compounds that stimulate PR signaling, a PR-UAS-bla GripTite cell line i.e. PR-UAS-bla HEK293T (Invitrogen, Carlsbad, CA, USA) containing a beta-lactamase reporter gene under the control of an UAS response element was used to screen Tox21 10K compound library. The cytotoxicity of the Tox21 compound library against the PR-bla cell line was tested in parallel by measuring the cell viability using CellTiter-Glo assay in the same wells.
# Tox21 Assay Protocol Summary:
# PR-UAS-bla HEK293T cells were dispensed at 3,000 cells/5 uL of assay medium containing 2% charcoal stripped FBS per well into black wall/clear-bottom 1536-well plates using a Multidrop Combi (ThermoFisher Scientific, Waltham, MA) dispenser. After the assay plates were incubated at a 37C and 5% CO2 for 6 hr, 23 nL of compounds dissolved in DMSO, positive controls or DMSO only was transferred to the assay plate by a Pintool station (Kalypsys, San Diego, CA). The plates were incubated at 37C and 5% CO2 for 16 hr. Then 1 uL of LiveBLAzer B/G FRET substrate was added using a Flying Reagent Dispenser (FRD, Aurora Discovery, San Diego, CA), the plates were incubated at room temperature for 2 hours, and fluorescence intensity was measured by an Envision plate reader (PerkinElmer, Shelton, CT). For cell viability readout that measures cytotoxicity, 4 uL/well of CellTiter-Glo reagent was added into the assay plates using a FRD. After 30 min incubation at room temperature, the luminescence intensity in the plates was measured using a ViewLux (PerkinElmer) plate reader.
# % is set by controls: 0 for no effect and ±100 for the full control effect.
row,SMILES,"activity change, negative = cytotoxicity"
1,Nc1cc(S(=O)(=O)O)ccc1O,9.59% (inactive)
2,CCCCN(CCCC)CCCCCCN(CCCC)CCCC,-2.98% (inactive)
3,CC(O)C(CO)C(C)O (stereo not given),9.15% (inactive)
4,C[C@@H]1NC(=O)[C@@H](N)CNC(=O)[C@H](C2CCNC(N)=N2)NC(=O)/C(=C/NC(N)=O)NC(=O)[C@H](CNC(=O)C[C@@H](N)CCCN)NC1=O (stereo not given in full),-15.7% [at 0.349 µM] (inactive)
5,CCO/C=C1\N=C(c2ccccc2)OC1=O,3.62% (inactive)
6,CC(C)C(=O)Nc1cccc(C2CN3CCSC3=N2)c1 (stereo not given),2.3% [at 42.5 µM] (inactive)
7,CCCCN=C(N)N=C(N)N,36.9% [at 42.5 µM] (inactive)
8,CC1(C)S[C@@H]2[C@H](NC(=O)Cc3ccccc3)C(=O)N2[C@H]1C(=O)O (tested in a mixture with another compound),3.02% [at 42.5 µM] (inactive)
9,BrCCOc1ccccc1,10.5% (inactive)
10,CCCCCCC(O)CO (stereo not given),4.47% (inactive)
11,CC(C)c1cc(C(C)C)cc(C(C)C)c1,7.67% (inactive)
12,C[n+]1ccccc1/C=N/O,6.78% [at 42.5 µM] (inactive)
13,COc1cc(NS(=O)(=O)c2ccc(N)cc2)ncn1,9.08% [at 42.5 µM] (inactive)
14,O=C(O)COc1ccc2ccccc2c1,-11.3% (inactive)
15,C=CCn1cc[n+](C)c1,11.6% (inactive)
16,CN(C)CCc1c[nH]c2ccc(CS(=O)(=O)N3CCCC3)cc12,5.68% [at 42.5 µM] (inactive)
17,N#CC1(N)CCCCC1,7.37% (inactive)
18,Cc1cc(C)c(N)c(Cl)c1,2.11% (inactive)
19,CN(C)c1cc(NC(=O)CNC(C)(C)C)c(O)c2c1C[C@H]1C[C@H]3[C@H](N(C)C)C(=O)C(C(N)=O)=C(O)[C@@]3(O)C(=O)C1=C2O,-29% [at 42.5 µM] (inactive)
20,COc1cc(S(N)(=O)=O)cc(C(=O)O)c1OC,7.37% [at 42.5 µM] (inactive)

row,SMILES,"activity change, negative = cytotoxicity"
1,CC(C)(O)c1ccc(C(C)(C)O)cc1,3.73% (inactive)
2,CCCC(=O)OC,0.334% (inactive)
3,C=COCCCCO,0.716% (inactive)
4,C[C@@H]1CCC[C@H](C)N1CCCC(O)(c1ccccc1)c1ccccn1 (stereo not given in full),2.35% [at 42.5 µM] (inactive)
5,CCCCCCCC(=O)N(C)C,23% (inactive)
6,CCCC(=O)C(CC)Sc1ccoc1C (stereo not given),3.08% (inactive)
7,C=CCON/C(CCC)=C1\C(=O)CC(C)(C)C(C(=O)OC)=C1O,0.668% (inactive)
8,C[Si](C)(C)O[Si](O)(O)O,-1.13% (inactive)
9,CC(CN1CC(=O)NC(=O)C1)N1CC(=O)NC(=O)C1 (stereo not given),-0.0834% (inactive)
10,CC/C=C\CCCCCCCCCCOC(C)=O,5.53% (inactive)
11,CCOC(=O)c1ccc(N(C)C)cc1,0.603% (inactive)
12,CCOc1ccccc1OCCN[C@H](C)Cc1ccc(OC)c(S(N)(=O)=O)c1,-18.3% [at 42.5 µM] (inactive)
13,Cc1nc2ccc(Cl)cc2[nH]1,19% (inactive)
14,Cc1cccc(N)n1,-1.47% (inactive)
15,C/C=C/C(=O)CCCC,-1.42% (inactive)
16,NNC(=O)CCCCC(=O)NN,-2.57% (inactive)
17,CC(C)(C)NCC(O)COc1cccc2c1CCC(=O)N2 (stereo not given),2.07% [at 42.5 µM] (inactive)
18,C/C=C(\C)C(=O)OC/C=C(\C)CCC=C(C)C,1.64% (inactive)
19,C=CCCCCCCCCCCCCCC,11.1% [at 19 µM] (inactive)
20,CC1=C(O)C(=O)CO1,-1.73% (inactive)
